# Results: PubChem BioAssay
# Active and inactive are the calls of the source. Cut-off read from the data, not from the text of the source, unless noted: active = inhibition above about 80%; inactive = the rest.
# Tests used:
# [1] = growth inhibition, single agent or in combination, cell-based, chromothripsis tumors, cisplatin or BGB combos (AID 1671449); settings: LFS_MB_P medulloblastoma cells;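 note: cells exposed for 96 hours; 0% = vehicle DMSO and 100% = killing by high DMSO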
# [2] = growth inhibition, single agent and combos, cell-based, chromothripsis tumors, cisplatin or BGB combos (AID 1671450); settings: HDN33 neuroblastoma cells, stronger effect = higher value;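 note: cells exposed to compound for four days; 0% = vehicle DMSO and 100% = cell killing by high DMSO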
# [3] = growth inhibition, single agents and combos, ICB984, cell-based, cisplatin or BGB combos, synergistic combos for chromothripsis tumors (AID 1671451; call rule not given here;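 note: cells exposed for 96 hours before readout; 0% = vehicle DMSO and 100% = killing by high DMSO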); settings: ICB984 medulloblastoma cells, drug combinations, stronger effect = higher value
# [4] = growth inhibition, single agents and combos, LFS_MB_1R, cell-based, cisplatin or BGB combos, synergistic combos for chromothripsis tumors (AID 1671452); settings: LFS_MB_1R medulloblastoma cells, stronger effect = higher value;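 note: cells exposed for 96 hours before readout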
# [5] = growth inhibition, single agents and combos, HTB85, cell-based, BGB or cisplatin IC20 combos, synergistic combos for chromothripsis tumors (AID 1671453); settings: HTB85 osteosarcoma cells, drug combinations, stronger effect = higher value;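 note: cells exposed for 96 hours before readout; 0% = vehicle DMSO and 100% = high DMSO killing control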
# [6] = growth inhibition, single agents and combos, CRL2098, cell-based, BGB or cisplatin IC20 combos, synergistic combos for chromothripsis tumors (AID 1671454); settings: CRL2098 osteosarcoma cells, drug combinations, stronger effect = higher value;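 note: cells exposed for 96 h before readout; 0% = vehicle DMSO and 100% = killing by high DMSO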
# [7] = growth inhibition, single agents and combos, HD-MB03, cell-based, BGB or cisplatin IC20 combos, synergistic combos for chromothripsis tumors (AID 1671455; in the data active = inhibition above about 83%;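 note: 0% = vehicle DMSO and 100% = high DMSO as cytotoxic control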); settings: HD-MB03 medulloblastoma cells, stronger effect = higher value
# [8] = growth inhibition, single agents and combos, UWB1.289, cell-based, BGB or cisplatin combos, synergistic combos for chromothripsis tumors (AID 1671456); settings: UWB1.289 ovarian carcinoma cells, stronger effect = higher value;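 note: cells exposed to compound for four days; 0% = vehicle DMSO and 100% = killing by high DMSO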
# [9] = growth inhibition, single agents and combos, LFS_MB_2R, cell-based, cisplatin combos, synergistic combos for chromothripsis tumors (AID 1671457); settings: LFS_MB_2R medulloblastoma cells, stronger effect = higher value;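 note: cells exposed to compound for four days before readout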
# [10] = growth inhibition, MDA-MB-436, cell-based, BGB or cisplatin combos, synergistic combos for chromothripsis tumors (AID 1671458; call rule not given here;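 note: cells exposed for 96 hours; 0% = vehicle DMSO and 100% = killing by high DMSO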); settings: MDA-MB-436 breast carcinoma growth inhibition, drug combinations, stronger effect = higher value
# [11] = UWB1.289_BRCA1 ovarian cancer growth, cell-based, BGB or cisplatin combinations (AID 1671459); settings: UWB1.289 BRCA1 ovarian carcinoma, drug combinations, stronger effect = higher value
# [12] = drug combination toxicity in non-malignant astrocytes – cell-based, BGB or cisplatin IC20 combos, cytotoxicity control for chromothriptic childhood tumor combination screen (AID 1671460); settings: Human astrocytes, viability inhibition, drug combinations, at 0.5 µM, stronger effect = higher value;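 note: cells exposed to compounds for 96 hours before viability readout; 0% = vehicle and 100% = killing control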
# [13] = BT084 cell growth, single and combined drugs, ICGC_MB145, cisplatin and BGB IC40 combos (AID 1671461); settings: BT084 medulloblastoma cells, drug combinations, stronger effect = higher value;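 note: cells exposed to drugs for 96 hours; 0% = vehicle DMSO and 100% = high DMSO full killing control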
# [14] = RCMB18 cell growth, single agent and combined, cisplatin and BGB IC40 combos (AID 1671462); settings: RCMB18 medulloblastoma cells, stronger effect = higher value;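 note: cells exposed to compound for four days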
# [15] = CRL1545 cell growth, single agent and combined, cisplatin and BGB IC20 combos (AID 1671464); settings: CRL1545 osteosarcoma cells, stronger effect = higher value;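 note: cells exposed to compound for 96 hours before readout; 0% = vehicle DMSO and 100% = high DMSO killing control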
# [16] = measured here: combination with BGB IC40, at 0.05 µM
# [17] = measured here: with BGB IC20 combination, at 0.5 µM
# [18] = measured here: with cisplatin IC20 combination, at 0.5 µM
# [19] = measured here: combination with cisplatin, at 0.5 µM
# [20] = measured here: combination with cisplatin, at 5 µM
compound,measurement,setting,value
CC1OC(CC(=O)O)CC2=C1C(=O)c1c(O)cccc1C2=O (stereo not drawn),inhibition,"[1]; at 0.5 µM, stronger effect = higher value",13.6% (inactive)
same,inhibition,"[1]; measured here: combination with BGB IC20, at 0.005 µM",-20.4%
same,inhibition,"[1]; measured here: combination with BGB IC40, at 0.005 µM",-16.6%
same,inhibition,[1]; [16],120%
same,inhibition,"[1]; measured here: combination with cisplatin, at 0.5 µM, stronger effect = higher value",28.7%
same,inhibition,"[1]; measured here: combination with cisplatin, at 5 µM, stronger effect = higher value",128%
same,inhibition,"[2]; BGB combo, at 5 µM",100%
same,inhibition,[2]; at 0.5 µM,99.9% (active)
same,inhibition,"[2]; cisplatin combo, at 5 µM",99.9%
same,inhibition,[2]; [17],99.9%
same,inhibition,[2]; [18],99.9%
same,inhibition,"[2]; single agent, at 5 µM",99.9%
same,inhibition,"[3]; BGB IC20 combo, at 0.005 µM",101%
same,inhibition,"[3]; BGB IC40 combo, at 0.005 µM",102%
same,inhibition,"[3]; BGB IC40 combo, at 0.05 µM",102%
same,inhibition,[3]; at 0.5 µM,0.28% (inactive)
same,inhibition,"[3]; cisplatin combo, at 0.05 µM",102%
same,inhibition,"[3]; cisplatin combo, at 0.5 µM",10.8%
same,inhibition,"[3]; cisplatin combo, at 5 µM",102%
same,inhibition,"[3]; measured here: 5 uM single agent, at 5 µM",98.7%
same,inhibition,[4]; at 0.5 µM,106% (active)
same,inhibition,[4]; [16],101%
same,inhibition,[4]; [19],111%
same,inhibition,[4]; [20],106%
same,inhibition,[5]; at 0.5 µM,99.9% (active)
same,inhibition,"[5]; measured here: with BGB IC20, at 0.5 µM",100%
same,inhibition,"[5]; measured here: with BGB IC20, at 5 µM",100%
same,inhibition,"[5]; measured here: with cisplatin IC20, at 0.5 µM",99.9%
same,inhibition,"[5]; measured here: with cisplatin IC20, at 5 µM",99.7%
same,inhibition,"[5]; single agent, at 5 µM",99.7%
same,inhibition,[6]; at 0.5 µM,100% (active)
same,inhibition,"[6]; measured here: combination with BGB at IC20, at 0.5 µM",100%
same,inhibition,"[6]; measured here: combination with cisplatin at IC20, at 0.5 µM",100%
same,inhibition,[7]; at 0.5 µM,99.8% (active)
same,inhibition,"[7]; measured here: combo with BGB at IC20, at 0.5 µM",99.9%
same,inhibition,"[7]; measured here: combo with cisplatin at IC20, at 0.5 µM",99.8%
same,inhibition,[8]; at 0.5 µM,102% (active)
same,inhibition,"[8]; measured here: inhibition with BGB combination, at 0.05 µM",65.9%
same,inhibition,"[8]; measured here: inhibition with cisplatin combination, at 0.05 µM",91.2%
same,inhibition,[9]; at 0.5 µM,106% (active)
same,inhibition,[9]; [19],105%
same,inhibition,[9]; [20],105%
same,inhibition,[10]; at 0.5 µM,102% (active)
same,inhibition,"[10]; measured here: BGB combination, at 0.5 µM",103%
same,inhibition,"[10]; measured here: BGB combination, at 5 µM",103%
same,inhibition,"[10]; measured here: cisplatin combination, at 0.5 µM",101%
same,inhibition,"[10]; measured here: cisplatin combination, at 5 µM",109%
same,inhibition,"[11]; BGB combination, concentration series, at 5 µM",121%
same,inhibition,[11]; at 0.5 µM,111% (active)
same,inhibition,"[11]; cisplatin combination, concentration series, at 5 µM",132%
same,inhibition,[12],102% (active)
same,inhibition,[12]; measured here: combo with BGB IC20,105%
same,inhibition,[12]; measured here: combo with cisplatin IC20,101%
same,inhibition,[13]; at 0.5 µM,106% (active)
same,inhibition,"[13]; cisplatin combination, at 0.5 µM",108%
same,inhibition,"[13]; cisplatin combination, at 5 µM",110%
same,inhibition,"[13]; measured here: BGB IC40 combination 0.05 uM, at 0.05 µM",67.7%
same,inhibition,"[13]; single agent, at 5 µM",107%
same,inhibition,[14]; at 0.5 µM,99.3% (active)
same,inhibition,"[14]; cisplatin combo, at 5 µM",103%
same,inhibition,"[14]; measured here: BGB IC40 combination, at 0.05 µM",97.5%
same,inhibition,[14]; [19],102%
same,inhibition,"[14]; single agent, at 5 µM",101%
same,inhibition,[15]; at 0.5 µM,99.9% (active)
same,inhibition,[15]; [17],99.9%
same,inhibition,[15]; [18],99.9%
same,inhibition,"[15]; single agent, at 0.05 µM",99.9%
same,inhibition,"[15]; single agent, at 5 µM",99.9%
